MRP resist rev: compounds reversing MRP-mediated drug resistance; H69AR cells + 2 uM doxorubicin, CellTiter-Glo, 72 h; differential viability (reversal), % at 10 µM; hit rate 0.04% among 85,000; AID 602;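 active = viability drop by adding the cancer drug above about 55%, with treated viability meeting a 40% cutoff, limit read from the data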;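 note: viability without doxorubicin minus viability with 2 µM doxorubicin for each compound; larger differential means the compound sensitizes cells more to doxorubicin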
PTK2B oligo ant: antagonists of human Pyk2 oligomerization; z-score (the deposit names both 25 µM and 10 µM); Q14289; Q293 cells, Pyk2 FERM NanoBiT luminescence; hits give low values; hit rate 0.83% among 99,000;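 active = Z-score of -3 or lower, scaled per plate to the spread of control and sample wells; inactive = z-score above -3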;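 note: negative z-score means lost luminescence so less FERM oligomerization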
MRP-1 activ: activators of MRP-1; H69AR cells + doxorubicin, viability rescue, CellTiter-Glo; viability increase, % at 10 µM; hit rate 0.61% among 140,000;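 active = viability gain under doxorubicin at or above a set limit, the compound median plus 3 SD, cut at about 4.7% in these data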;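 note: MRP-1 overexpressing cells given doxorubicin 25 µM after compound pretreatment; 18-22 h compound pretreatment then 72 h with doxorubicin before readout; 0% = doxorubicin-only wells and 100% = vehicle-treated cells without doxorubicin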
Mac1 fbg inh: CD11b/CD18-fibrinogen binding inhibition; K562 CD11b/CD18 adhesion to fibrinogen, ATPlite luminescence; Mn2+ added to activate the integrin; inhibition, % at 10 µM; AID 1497; hit rate 0.54% among 93,000;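 active = primary inhibition of 50% or more at 10 µM, then 40% or more on retest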
Cav32 inh: human Cav3.2 channel inhibition, primary screen | hit rate 4% among 100,000 | O95180 | Cav3.2-expressing cells, Fluo-4 calcium fluorescence FDSS; hits give low values | B-score at 10 µM;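 active = single-dose well whose peak fluorescence ratio is a statistical outlier from its plate by either plate-standardised score or position-corrected B-score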
Target sequence (O95180 whole entry, looked up): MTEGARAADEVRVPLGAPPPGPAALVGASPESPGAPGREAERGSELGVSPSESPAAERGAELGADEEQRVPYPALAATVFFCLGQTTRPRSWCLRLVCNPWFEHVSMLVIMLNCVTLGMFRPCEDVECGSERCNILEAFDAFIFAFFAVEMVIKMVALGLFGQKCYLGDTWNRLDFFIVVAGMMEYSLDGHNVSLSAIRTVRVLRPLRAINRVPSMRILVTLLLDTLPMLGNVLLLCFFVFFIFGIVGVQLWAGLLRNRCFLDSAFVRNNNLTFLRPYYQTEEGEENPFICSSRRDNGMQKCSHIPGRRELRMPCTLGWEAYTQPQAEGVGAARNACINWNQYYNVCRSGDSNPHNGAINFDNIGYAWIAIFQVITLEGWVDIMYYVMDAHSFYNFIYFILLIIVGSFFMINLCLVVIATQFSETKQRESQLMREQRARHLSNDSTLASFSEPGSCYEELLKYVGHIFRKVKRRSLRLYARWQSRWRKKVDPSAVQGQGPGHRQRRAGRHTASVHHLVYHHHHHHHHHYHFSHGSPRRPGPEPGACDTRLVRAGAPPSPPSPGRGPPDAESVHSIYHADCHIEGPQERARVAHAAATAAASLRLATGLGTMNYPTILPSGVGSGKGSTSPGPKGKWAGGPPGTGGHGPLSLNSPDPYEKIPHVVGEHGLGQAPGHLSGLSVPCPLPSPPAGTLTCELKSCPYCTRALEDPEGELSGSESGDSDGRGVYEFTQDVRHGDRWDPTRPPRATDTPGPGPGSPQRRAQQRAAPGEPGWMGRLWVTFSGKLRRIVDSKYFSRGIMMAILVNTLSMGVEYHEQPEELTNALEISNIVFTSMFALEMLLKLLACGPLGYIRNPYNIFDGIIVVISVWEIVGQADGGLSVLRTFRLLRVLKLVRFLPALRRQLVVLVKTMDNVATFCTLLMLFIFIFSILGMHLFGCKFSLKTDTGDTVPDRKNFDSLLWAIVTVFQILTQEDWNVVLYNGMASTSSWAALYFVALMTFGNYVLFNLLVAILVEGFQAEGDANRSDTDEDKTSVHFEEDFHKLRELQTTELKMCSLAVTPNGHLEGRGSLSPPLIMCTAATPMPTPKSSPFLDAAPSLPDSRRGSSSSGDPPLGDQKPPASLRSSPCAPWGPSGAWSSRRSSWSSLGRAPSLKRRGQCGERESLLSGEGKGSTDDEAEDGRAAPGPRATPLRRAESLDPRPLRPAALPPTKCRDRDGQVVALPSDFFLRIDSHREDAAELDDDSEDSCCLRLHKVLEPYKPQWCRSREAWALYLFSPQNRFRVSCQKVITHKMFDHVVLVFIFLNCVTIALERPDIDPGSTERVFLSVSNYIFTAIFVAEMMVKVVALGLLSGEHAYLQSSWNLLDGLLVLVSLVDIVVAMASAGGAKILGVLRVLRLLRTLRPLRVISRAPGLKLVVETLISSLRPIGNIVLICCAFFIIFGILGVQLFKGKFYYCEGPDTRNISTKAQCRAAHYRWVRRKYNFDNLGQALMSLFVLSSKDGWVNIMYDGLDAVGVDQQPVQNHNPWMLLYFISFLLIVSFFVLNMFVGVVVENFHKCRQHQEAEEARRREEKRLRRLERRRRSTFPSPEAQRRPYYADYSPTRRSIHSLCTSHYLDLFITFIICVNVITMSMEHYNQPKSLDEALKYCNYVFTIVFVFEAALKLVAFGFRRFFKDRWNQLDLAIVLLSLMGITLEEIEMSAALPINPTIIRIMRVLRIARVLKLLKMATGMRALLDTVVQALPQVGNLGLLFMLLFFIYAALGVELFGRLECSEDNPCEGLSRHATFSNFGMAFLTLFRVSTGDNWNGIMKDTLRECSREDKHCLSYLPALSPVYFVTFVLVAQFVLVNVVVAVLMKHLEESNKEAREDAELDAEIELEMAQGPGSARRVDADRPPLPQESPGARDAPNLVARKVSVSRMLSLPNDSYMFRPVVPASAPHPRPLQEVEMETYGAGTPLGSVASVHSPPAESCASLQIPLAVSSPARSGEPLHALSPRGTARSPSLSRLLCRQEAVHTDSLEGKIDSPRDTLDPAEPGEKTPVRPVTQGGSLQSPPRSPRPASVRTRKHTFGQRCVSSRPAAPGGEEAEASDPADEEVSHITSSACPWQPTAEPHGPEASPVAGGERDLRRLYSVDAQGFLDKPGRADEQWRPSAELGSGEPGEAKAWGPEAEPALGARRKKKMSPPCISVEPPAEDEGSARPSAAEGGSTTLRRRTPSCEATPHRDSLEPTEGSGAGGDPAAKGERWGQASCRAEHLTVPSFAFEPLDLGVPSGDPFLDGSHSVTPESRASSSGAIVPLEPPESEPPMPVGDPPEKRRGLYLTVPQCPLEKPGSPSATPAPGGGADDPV
Mac1 fbg enh: CD11b/CD18-fibrinogen binding enhancement; K562 CD11b/CD18 adhesion to fibrinogen, ATPlite luminescence; activation, % at 10 µM; P05107+P11215; hit rate 0.07% among 93,000; AID 1499;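 active = 10 µM primary screen giving 50% or more activity, confirmed by 40% or more on retest at that dose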
An asterisk follows results filed as active; . = not tested or not shown. The list is not random: actives were taken first. Their share in the collection is about 4.1%.

SMILES	MRP resist rev	PTK2B oligo ant	MRP-1 activ	Mac1 fbg inh	Cav32 inh	Mac1 fbg enh
CCCCCCCCCn1c2c(c(=N)c3c1CCC3)CCC2	-2.7	-0.85	-7.2	.	-6.18*	.
Cn1c(C(=O)Nc2ccc3c(c2)OCCO3)cc2sccc21	-19.8	-1.76	-0.9	32.2	-1.17	-7.9
CCn1c(COc2ccc(Cl)cc2)nnc1SCc1nc2ccccc2[nH]1	-29.9	-0.37	6.8*	-5.7	-1.87	-1.8
COc1cccc(C2C=C(c3ccc(Br)s3)Nc3ncnn32)c1OC (stereo unspecified)	-35.5	-2.17	-1.2	-2.0	-0.648	-2.1
O=C(Nc1ccc(Cl)cc1)OCCn1nnnc1C(c1ccccc1)N1CCOCC1 (stereo unspecified)	.	0.33	-2.1	-13.2	-0.438	7.7
CCCCN(C(=O)NC(=O)Nc1cccc(C)c1C)S(C)(=O)=O	19.5	0.23	-0.7	-10.6	.	-1.3
O=C(CSc1ccc(Cl)cc1)N1CCN(c2ccc(Cl)cc2[N+](=O)[O-])CC1	.	-0.23	-1.4	-9.7	-3.79*	-3.6
Cc1ccc(NS(=O)(=O)c2cc(C(=O)NCCSc3ccc(C)cc3)ccc2C)cc1	.	-1.41	3.4	.	-4.43*	.
CS(=O)(=O)Nc1ccc(C(=O)NCCSC2CCCCC2)cc1	6.5	1.61	-1.2	-29.9	0.52	-1.3
COc1ccc2c(c1)c1ncn(CCCN3CCOCC3)c(=O)c1n2C	19.6	0.01	-3.8	7.7	-0.058	1.6
C=C1C2(C(=O)Nc3nccs3)CCC(C2)C1(C)C (stereo unspecified)	12.8	-0.19	-1.1	17.2	.	-1.4
Cc1ccc(C2=Nc3ccccc3NC(C)(c3ccc(C)o3)C2)o1 (stereo unspecified)	-19.1	-1.72	-2.0	-17.9	-5.26*	0.5
CCOC(=O)c1sc(NC(=O)CSc2nc(-c3ccco3)cc(C(F)(F)F)n2)c(C(=O)OC)c1C	.	0.08	-1.5	.	-1.72	.
Cc1cc(N2C3CCC2CC(O)(c2ccc(F)cc2)C3)nc(-c2ccccc2)n1 (stereo unspecified)	-23.0	-3.07*	-1.9	-6.6	-1.75	3.2
Clc1cccc(Cl)c1CSc1cc2c(nn1)-c1ccccc1CC2	.	-1.05	-0.2	12.3	-3.95*	-4.5
CCC1CCCCN1CCCNC(=O)CC1Oc2ccccc2NC1=O (stereo unspecified)	-3.6	.	-1.5	-3.5	0.0996	3.9
O=C(O)c1cnc(-c2ccccc2)nc1Sc1ccc(Cl)cc1	.	-1.02	-2.3	90.5*	-3.27	-11.6
O=C(Cn1nnc(-c2ccc(Cl)cc2)n1)NC1CC2CCC1C2 (stereo unspecified)	-7.1	2.11	1.7	-4.5	-4.59*	-3.7
O=S(=O)(c1ccc(Br)cc1)N1CCCC1c1nc2ccccc2s1 (stereo unspecified)	.	-0.68	-2.3	.	-4.6*	.
COc1ccc(-n2c(C)nc(=O)c(-c3ccccc3)c2C)cc1	3.8	0.49	8.2*	.	-0.0178	.
O=C(NCc1ccc2c(c1)OCO2)C1CCC(CNS(=O)(=O)c2cccc3nsnc23)CC1 (stereo unspecified)	-5.5	.	-0.9	-4.0	-1.04	0.4
CN(C)S(=O)(=O)N(CCN1CCOCC1)Cc1ccccc1F	25.9	0.14	-2.5	-13.6	0.155	-5.8
CCNc1nc(NCC)n2c(SCC(=O)N(CC)C3CCCCC3)nnc2n1	.	.	-3.3	.	.	.
COc1cc(/C=C2/SC(=S)NC2=O)ccc1OS(=O)(=O)c1ccc(C)cc1	.	.	-3.2	91.9*	.	-4.7
CCC(c1nnnn1C1CCCC1)N(Cc1cccs1)Cc1cc2cc(C)ccc2[nH]c1=O (stereo unspecified)	-5.2	0.07	-5.8	18.4	-1.06	-2.8
SMILES	MRP resist rev	PTK2B oligo ant	MRP-1 activ	Mac1 fbg inh	Cav32 inh	Mac1 fbg enh
CCOc1cc(S(=O)(=O)Nc2ccccc2CC)ccc1Cl	-4.3	-0.3	-1.5	12.3	-5.76*	-0.6
O=C(CCCc1cccs1)Nc1nc(-c2ccc(F)cc2)cs1	.	.	-1.2	.	.	.
CC(C)=CC(=O)OCC(=O)Nc1ccc(Cl)cn1	-7.9	-0.1	-0.9	-5.4	-0.026	-2.3
CCCNS(=O)(=O)c1ccc(N2CCCC2=O)c([N+](=O)[O-])c1	.	.	-2.3	-16.8	.	-2.1
N#Cc1c(SCc2ccccc2)nc(N2CCOCC2)c2c1CCCC2	10.0	-1.77	-0.6	1.3	-5.4*	1.9
CC(=O)c1ccccc1OCC(O)CN1CCN(C(c2ccccc2)c2ccccc2)CC1 (stereo unspecified)	-38.4	-1.1	-5.8	12.4	-7.09*	5.0
CCN(CC)CCCNc1nnc(C)c(=O)[nH]1	-9.0	0.5	-2.9	-8.3	0.00456	0.0
Cc1noc(C)c1C(=O)NCCc1ccccc1	2.8	0.81	-0.7	1.1	1.47	-3.4
O=C(NC(=S)Nc1ccccc1N1CCOCC1)c1ccc(-c2cc(Cl)ccc2Cl)o1	.	.	14.5*	-2.5	.	-0.7
O=C(CSc1nnc(-c2cccs2)n1Cc1ccco1)Nc1ccc2c(c1)OCO2	14.2	-1.47	3.1	3.6	-0.135	-2.1
O=C(CSc1nnc(-c2ccccc2)n1Cc1ccco1)Nc1ccc2c(c1)OCCO2	-6.7	-0.4	-2.6	-6.6	-1.04	0.8
CCN(c1cccc(C(F)(F)F)c1)S(=O)(=O)c1ccc2c(c1)CCN2C(=O)C1CC1	-8.7	-2.71	-3.2	86.3	-4.7*	-4.1
COc1ccc(NC(=O)C(=O)NNC(=O)c2cccs2)cc1	.	.	0.1	.	.	.
CC1=C(C(=O)OC2CCCCC2)C(c2ccco2)C2=C(CC(C)(C)CC2=O)N1 (stereo unspecified)	3.9	-3.34*	-2.5	-2.7	-2.6	3.5
O=C(Cc1cccs1)Nc1nc(-c2ccc(F)cc2F)cs1	-4.4	-1.37	-1.7	65.3*	-2.97	-6.0
COc1ccc(S(=O)(=O)N2CCCCCC2)cc1N(C)S(=O)(=O)c1ccc(Cl)cc1	.	-2	-2.9	.	-2.44	.
Cc1ccc(C(=O)Nc2ccc(S(=O)(=O)N3CCc4ccccc43)cc2)o1	-2.4	-1.83	-3.8	63.1	-1.71	-5.2
CC(C)OC(=O)CSc1nnc(-c2cnccn2)n1C	2.0	1.48	-3.1	.	-0.488	.
COc1ccccc1OCc1ccc(C(=O)N2CCN3CCCC3C2)cc1 (stereo unspecified)	1.5	-1.48	-1.7	-15.7	0.343	-4.0
C=CCn1c(N)c(C(=O)NCc2ccco2)sc1=S	-6.8	0.15	-1.9	2.0	0.0479	5.3
O=C(CSc1nnc(-c2cccnc2)n1-c1ccccc1)N1CCN(c2ccc(F)cc2)CC1	15.7	0.65	-4.1	2.7	4.04*	-1.1
CCCCOC(=O)Cn1c(=N)n(CCN2CCOCC2)c2ccccc21	10.6	-0.16	.	.	0.264	.
N=c1c2c(-c3ccccc3)c(-c3ccccc3)n(Cc3ccco3)c2ncn1Cc1ccco1	0.1	-2.08	-4.5	18.4	-9.34*	-8.0
CCOC(=O)c1c(NC(=O)CSc2nnc(CNc3ccc(F)cc3)o2)sc(C)c1C	1.9	0.67	0.1	3.9	-4.62*	3.9
CCCCN1C(=O)C(O)=C(C(C)=O)C1c1ccccc1 (stereo unspecified)	5.4	-0.63	1.0	-25.5	0.878	-2.7

Source: PubChem (several laboratories)
